This note sets out measurements from the supplement of paper PMC8371130.

Counter-ions that a name gives are not always drawn.

The experiment deals with HL-1. The experiment is described as follows: relative cell viability (CellTiter-Glo) vs DMSO control (% of DMSO control); higher = more viable cells. Conditions: oxygen condition: normoxia 72 h; 5000 nM. An outline of the steps:
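One day after HL-1 mouse atrial cardiomyocytes were plated (1000 cells per well, 384-well plates) with compounds at 40, 200, 1000 or 5000 nM in 0.01% DMSO, they were transferred to a hypoxic workstation at 1% O2. After 48 h there, the cells were reoxygenated for 24 h in a normal incubator, and comparison cells stayed in normoxia throughout the same time. Cell viability was quantified with CellTiter-Glo luminescence and normalised to vehicle-treated control cells.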
For orientation: In ATP-based viability assays light output follows the ATP content of the culture.
As for `CCC(C)n1ncn(-c2ccc(N3CCN(c4ccc(OCC5COC(Cn6cncn6)(c6ccc(Cl)cc6Cl)O5)cc4)CC3)cc2)c1=O` (centres undefined) [Itraconazole], the relative cell viability was 107. The value for `NC(=O)c1ncn([C@@H]2O[C@H](CO)[C@@H](O)[C@H]2O)c1O` [Mizoribine] was 110; that for `COc1cc(OC)c(C(=O)CCCN2CCCC2)c(OC)c1` [Buflomedil HCl] was 114; that for `COc1ccc2cc1Oc1ccc(cc1)C[C@H]1c3c(cc4c(c3Oc3cc5c(cc3OC)CCN(C)[C@@H]5C2)OCO4)CCN1C` [Cepharanthine] was 11.3.
